Compounds without any hit were thinned out: in the full panel of roughly 83,000, 20% have a hit.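 The test compound was applied at a single concentration to cells in 96-well plates for 48 hours, and percent growth was recorded.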 A number with no mark means an inactive call. The source made the active and inactive calls. The calls were made as follows: active = growth percent below 10; inactive = the rest.

What all share (assay): NCI-60 one-dose screen, 48 h (100 = growth as untreated, 0 = no growth, -100 = all killed)
The test system of experiment [1] is DU-145 prostate. The following applies: 10 µM unless noted.
For experiment [2], the system named is MALME-3M melanoma. The following applies: 10 µM unless noted.
Experiment [3] has as its system RXF 393 renal. The conditions noted are these: 10 µM unless noted.
Experiment [4] relates to SF-295 CNS. The following applies: 10 µM unless noted.
The subject of experiment [5] is UACC-257 melanoma. The following applies: 10 µM unless noted.
Experiment [6] has as its system SNB-75 CNS. The conditions noted are these: 10 µM unless noted.
For experiment [7], the system named is SNB-19 CNS. The following applies: 10 µM unless noted.
Experiment [8] concerns LOX IMVI melanoma. The following applies: 10 µM unless noted.
Experiment [9] deals with SK-MEL-28 melanoma. The following applies: 10 µM unless noted.
The subject of experiment [10] is SK-MEL-2 melanoma. The conditions noted are these: 10 µM unless noted.
The subject of experiment [11] is SN12C renal. The following applies: 10 µM unless noted.
For experiment [12], the system named is MOLT-4 leukemia. The conditions noted are these: 10 µM.
In experiment [13] the test system is OVCAR-8 ovarian. The conditions noted are these: 10 µM unless noted.
In experiment [14] the test system is OVCAR-4 ovarian. The following applies: 10 µM unless noted.
Experiment [15] has as its system SK-OV-3 ovarian. The following applies: 10 µM unless noted.
Experiment [16] has as its system BT-549 breast. The conditions noted are these: 10 µM.
Experiment [17] has as its system HCC-2998 colon. The following applies: 10 µM unless noted.
Experiment [18] deals with HOP-62 NSCLC. The following applies: 10 µM unless noted.
Experiment [19] relates to A549/ATCC NSCLC. The conditions noted are these: 10 µM unless noted.
Experiment [20] concerns A498 renal. The following applies: 10 µM unless noted.

With `CC12CCC3C(CC=C4CC(O)CCC43C)C1C/C(=C\N1CCOCC1)C2=O` (configuration not stated), the growth is 110% in [1]; 110% in experiment [2]; 110% in [3]; 113% in experiment [4]; 101% in [5]; 83.5% in experiment [6]. In addition, the growth is 110% in [7]; 105% in experiment [8]; 106% in experiment [9]; 106% in [10]; 102% in experiment [11]; 106% in [12]. The growth is 100% in [13]; 94.4% in experiment [14]; 111% in experiment [15]; 93.1% in experiment [16]; 114% in experiment [17].
Turning to `CCOP(=O)(OCC)Oc1ccc(Sc2ccc(OP(=O)(OCC)OCC)cc2)cc1`, the growth in experiment [18] is 93.2%; in experiment [19], 97.5%; in experiment [1] it was 103%; in [2], 93.5%; in experiment [3], 106%; in experiment [4] it was 97.5%. The growth in [5] was 93.1%; in experiment [6], 95%; in [7] it was 100%; in experiment [8] it was 107%; in experiment [9], 111%; in experiment [10] it was 94%. Further, the growth in experiment [11] is 101%; in experiment [20], 85.2%; in experiment [12], 93.8%; in experiment [13], 99.8%; in [14] it was 116%; in experiment [15], 103%. Besides, the results for the growth in [16] and in experiment [17] were 96% and 102%, respectively.
Take `COC(C)(C)CCC[C@H](C)C/C=C/C(C)=C/C(=O)OC(C)C`: the growth in experiment [18] was 107%; in experiment [19] it was 98.5%; in experiment [1], 113%; in experiment [2], 85.9%; in experiment [3], 104%; in [4], 98.2%. For the same compound, the growth in experiment [5] is 101%; in experiment [6], 118%; in experiment [7], 109%; in [8], 92.9%; in [9], 101%; in [10], 97.1%. Further, the growth in [11] is 92.5%; in [20] it was 110%; in experiment [12], 90%; in [13], 98.2%; in experiment [14], 90%; in experiment [15], 92%. Also, the values for the growth in experiment [16] and in [17] were 103% and 101%, respectively.
Take `C/C(=N/OC(=O)N(C)C)c1cc(Cl)ccc1Cl`: the growth in experiment [18] is 95.6%; in [19], 101%; in experiment [1] it was 105%; in experiment [2] it was 95.9%; in [3] it was 102%; in experiment [4], 98.6%. Also, the growth in experiment [5] is 103%; in [6], 82.1%; in experiment [7], 101%; in experiment [10], 95.7%; in experiment [11] it was 103%; in experiment [20], 86.8%. Moreover, the growth in experiment [12] was 89.7%; in experiment [13] it was 103%; in experiment [14], 107%; in [15] it was 98.3%; in experiment [16], 98.5%; in [17], 102%.
`CNC(=O)Oc1ccccc1-c1ccccc1`: the growth is 103% in experiment [18]; 96.2% in [19]; 106% in experiment [1]; 102% in [2]; 120% in [3]; 94.5% in experiment [4]. Besides, the growth in [5] is 101%; in [6], 88.3%; in experiment [7], 97.7%; in [8], 104%; in experiment [9], 109%; in experiment [10], 76.3%. The growth in experiment [11] was 106%; in experiment [20], 93.2%; in [12], 96%; in experiment [13], 103%; in experiment [14], 110%; in experiment [15], 101%. Besides, the growth is 103% in [16] and 101% in experiment [17].
Turning to `O=C(O)CNC(=O)c1ccccc1`, the growth in experiment [18] was 93.4%; in [19] it was 101%; in experiment [1] it was 119%; in experiment [2] it was 133%; in [3] it was 102%; in [4], 104%. Moreover, the growth in experiment [5] is 92.4%; in experiment [6], 93.7%; in [7], 98.6%; in experiment [8], 95.9%; in experiment [9], 107%; in [10], 97.2%. Also, the growth in [11] is 107%; in [20], 85%; in experiment [13] it was 113%; in [14] it was 105%; in [15] it was 104%; in [16], 97.5%. Moreover, the growth in experiment [17] is 98.9%.
On to `N#[N+]c1cnc([O-])[nH]c1=O`, for which the growth in experiment [18] is 105%; in experiment [1] it was 99.9%; in [2], 105%; in experiment [4], 105%; in experiment [5] it was 75.8%; in [7] it was 97.8%. In addition, the growth in [8] was 85.2%; in [9], 104%; in experiment [10] it was 96.7%; in experiment [11], 84.9%; in experiment [20], 85.9%; in experiment [12] it was 91%. The growth is 88.7% in [13], 100% in [14], 94% in [15] and 114% in experiment [16].
On to `CCCCCN(CCCCC)CC(O)c1ccc(C)c(Cl)c1` (configuration not stated), for which the growth in experiment [18] was 90.1%; in experiment [19] it was 92.7%; in experiment [1], 118%; in experiment [2], 105%; in [4], 87%; in experiment [5], 95.4%. Also, the growth was 98% in [7]; 96.3% in experiment [8]; 96.6% in experiment [9]; 101% in [10]; 101% in experiment [11]; 78.5% in experiment [20]. Moreover, the growth is 110% in experiment [12]; 102% in [13]; 105% in experiment [14]; 94.3% in experiment [15]; 107% in experiment [16]; 107% in [17].
Consider `Cc1cc(NC(=O)NCCOc2ccc(N3C(N)=NC(N)=NC3(C)C)cc2Cl)ccc1S(=O)(=O)F`, for which the growth in [18] is 60.8%; in experiment [19] it was 9.6% (active); in experiment [1], 34.4%; in [2], 53.3%; in experiment [3], 53.8%; in experiment [5], 32.2%. Also, the growth in [6] is 71.5%; in [7], 51.5%; in experiment [8], 12.8%; in experiment [9], 51.8%; in experiment [10], 51.4%; in experiment [11], 7.66% (active). For the same compound, the growth in experiment [20] was 79.1%; in experiment [12] it was 26.7%; in [13], 25.3%; in [14] it was 71.5%; in experiment [15] it was 55.4%; in [16] it was 52.1%. Further, the growth in experiment [17] was 47.3%.

For the origin of these results see PubChem BioAssay (NCI).
